# Reference: the supplement of paper PMC6555819
# Legend:
# Test in all cases: PBM binding z-score (relative to random genomic background probes); higher = stronger binding; sequences stand for … in GC…GCGATTGACAGCGTAGAATGAAGG
# [1] = test system: FXR:RXRa (NR concentration 270 nM, RXRa partner concentration 90 nM)
# In short: (§1)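 For binding z-scores, the reference was random background probes on custom Agilent 4×180K protein-binding microarrays. These arrays were incubated 1 h with ligand-free nuclear receptor dimers in PBS pH 7.4, 2% milk, 0.02% Triton X-100, 1 mM DTT, 0.2 mg/mL BSA and 0.4 mg/ml salmon testes DNA. Fluorescence was scanned after antibody detection of each partner (one per run) and regression-normalized.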
# [2] = test system: LXRa:RXRa (NR concentration 270 nM, RXRa partner concentration 90 nM)
# In short: as §1
# [3] = test system: LXRa homodimer (NR concentration 270 nM)
# In short: as §1
# [4] = test system: LXRb:RXRa (NR concentration 270 nM, RXRa partner concentration 90 nM)
# In short: as §1
# [5] = test system: LXRb homodimer (NR concentration 270 nM)
# In short: as §1
# [6] = test system: PPARa:RXRa (NR concentration 270 nM, RXRa partner concentration 90 nM)
# In short: as §1
# [7] = test system: PPARg:RXRa (NR concentration 180 nM, RXRa partner concentration 90 nM)
# In short: as §1
# [8] = test system: PPARg:RXRa 270nM:90nM, anti-RXR (NR concentration 270 nM, RXRa partner concentration 90 nM)
# In short: as §1
# [9] = test system: PPARg:RXRa 30nM:10nM, anti-RXR (NR concentration 30 nM, RXRa partner concentration 10 nM)
# In short: as §1
# [10] = test system: PPARg:RXRa 90nM:30nM, anti-RXR (NR concentration 90 nM, RXRa partner concentration 30 nM)
# In short: as §1
sequence,measurement,setting,value
CGAACTAGGTCATTGACAGGACATTGAATAGTAA,PBM binding z-score,[1],3.53
same,PBM binding z-score,[2],3.53
same,PBM binding z-score,[3],1.19
same,PBM binding z-score,[4],2.32
same,PBM binding z-score,[5],0.107
same,PBM binding z-score,[6],4.56
same,PBM binding z-score,[7],7.27
same,PBM binding z-score,[8],6.42
same,PBM binding z-score,[9],4.27
same,PBM binding z-score,[10],5.95
CCTGCTAGGTCATGGACAGCTAATCTACAGTATG,PBM binding z-score,[1],3.61
same,PBM binding z-score,[2],2.77
same,PBM binding z-score,[3],-0.434
same,PBM binding z-score,[4],1.75
same,PBM binding z-score,[5],-0.251
same,PBM binding z-score,[6],3.61
same,PBM binding z-score,[7],2.53
same,PBM binding z-score,[8],2.8
same,PBM binding z-score,[9],0.906
same,PBM binding z-score,[10],1.75
ATCTCTAGGTAAGACTCAGTTCAGTGAAGAACGC,PBM binding z-score,[1],0.226
same,PBM binding z-score,[2],0.477
same,PBM binding z-score,[3],0.614
same,PBM binding z-score,[4],0.261
same,PBM binding z-score,[5],1.05
same,PBM binding z-score,[6],0.0408
same,PBM binding z-score,[7],-0.0322
same,PBM binding z-score,[8],0.385
same,PBM binding z-score,[9],0.412
same,PBM binding z-score,[10],0.159
TCATATACGTAAACAGGTGAAAGTCCGTAAGTTA,PBM binding z-score,[1],1.15
same,PBM binding z-score,[2],1.2
same,PBM binding z-score,[3],0.468
same,PBM binding z-score,[4],1.33
same,PBM binding z-score,[5],0.615
same,PBM binding z-score,[6],1.75
same,PBM binding z-score,[7],1.14
same,PBM binding z-score,[8],2.99
same,PBM binding z-score,[9],4.45
same,PBM binding z-score,[10],3.61
CGTCCAAGGTCATAGGATGTCAGTGAAGACAGAT,PBM binding z-score,[1],7.4
same,PBM binding z-score,[2],5.86
same,PBM binding z-score,[3],1.1
same,PBM binding z-score,[4],4.02
same,PBM binding z-score,[5],0.568
same,PBM binding z-score,[6],5.6
same,PBM binding z-score,[7],4.69
same,PBM binding z-score,[8],5.42
same,PBM binding z-score,[9],1.9
same,PBM binding z-score,[10],3.95
GCTAGCAGGCCATTTGGGGCACTCAATGACGGGC,PBM binding z-score,[1],-0.254
same,PBM binding z-score,[2],-0.719
same,PBM binding z-score,[3],-0.424
same,PBM binding z-score,[4],-0.753
same,PBM binding z-score,[5],-0.89
same,PBM binding z-score,[6],-0.000395
same,PBM binding z-score,[7],0.377
same,PBM binding z-score,[8],-0.278
same,PBM binding z-score,[9],-0.304
same,PBM binding z-score,[10],-0.0904
GCTCGGAGGACAAGGTCAGACCTTTGTCCGTAGA,PBM binding z-score,[1],2.03
same,PBM binding z-score,[2],2.52
same,PBM binding z-score,[3],-0.219
same,PBM binding z-score,[4],1.95
same,PBM binding z-score,[5],0.0255
same,PBM binding z-score,[6],3.08
same,PBM binding z-score,[7],1.88
same,PBM binding z-score,[8],2.61
same,PBM binding z-score,[9],-0.0164
same,PBM binding z-score,[10],1.74
GCGACTGGGGCATCAGAAGGTTACCATAACTTAA,PBM binding z-score,[1],-0.0561
same,PBM binding z-score,[2],0.0873
same,PBM binding z-score,[3],-0.311
same,PBM binding z-score,[4],1.22
same,PBM binding z-score,[5],-0.607
same,PBM binding z-score,[6],1.65
same,PBM binding z-score,[7],1.43
same,PBM binding z-score,[8],1.22
same,PBM binding z-score,[9],-0.0101
same,PBM binding z-score,[10],0.461
TCTTGTAGATCAACGGGAGGTTAAGAAAGATCGA,PBM binding z-score,[1],0.553
same,PBM binding z-score,[2],1.31
same,PBM binding z-score,[3],0.00977
same,PBM binding z-score,[4],1.17
same,PBM binding z-score,[5],0.12
same,PBM binding z-score,[6],1.49
same,PBM binding z-score,[7],-0.121
same,PBM binding z-score,[8],1.58
same,PBM binding z-score,[9],2.52
same,PBM binding z-score,[10],2.01
AGAATGAGGCTAAGATCAGGGAAACAGAATACAT,PBM binding z-score,[1],-0.36
same,PBM binding z-score,[2],-0.634
same,PBM binding z-score,[3],-0.0824
same,PBM binding z-score,[4],-0.157
same,PBM binding z-score,[5],-0.737
same,PBM binding z-score,[6],-0.0265
same,PBM binding z-score,[7],0.645
same,PBM binding z-score,[8],0.202
same,PBM binding z-score,[9],0.113
same,PBM binding z-score,[10],0.138
ATCTGTAGGTTAGCTGGGGTCATTCAGACTAGGC,PBM binding z-score,[1],3.92
same,PBM binding z-score,[2],6.12
same,PBM binding z-score,[3],3.25
same,PBM binding z-score,[4],4.61
same,PBM binding z-score,[5],1.64
same,PBM binding z-score,[6],4.22
same,PBM binding z-score,[7],2.15
same,PBM binding z-score,[8],3.26
same,PBM binding z-score,[9],0.98
same,PBM binding z-score,[10],2.02
GATACAGGGTCAAGGCCAAAGTACGCGTATTGAT,PBM binding z-score,[1],6.56
same,PBM binding z-score,[2],4.57
same,PBM binding z-score,[3],0.296
same,PBM binding z-score,[4],4.15
same,PBM binding z-score,[5],0.33
same,PBM binding z-score,[6],5.6
same,PBM binding z-score,[7],6.18
same,PBM binding z-score,[8],5.96
same,PBM binding z-score,[9],2.37
same,PBM binding z-score,[10],4.76
AGAATGAGGTTAAGATCAGGGAAACAGAATACAT,PBM binding z-score,[1],2.37
same,PBM binding z-score,[2],2.14
same,PBM binding z-score,[3],-0.0625
same,PBM binding z-score,[4],1.9
same,PBM binding z-score,[5],-0.0135
same,PBM binding z-score,[6],3.67
same,PBM binding z-score,[7],2.46
same,PBM binding z-score,[8],2.54
same,PBM binding z-score,[9],1.11
same,PBM binding z-score,[10],1.75
CGTACTGGGCCAAGGTCATTGATCAGTCAAAGCA,PBM binding z-score,[1],3.11
same,PBM binding z-score,[2],3.03
same,PBM binding z-score,[3],1.23
same,PBM binding z-score,[4],3
same,PBM binding z-score,[5],-0.201
same,PBM binding z-score,[6],3.99
same,PBM binding z-score,[7],4.09
same,PBM binding z-score,[8],4.29
same,PBM binding z-score,[9],1.79
same,PBM binding z-score,[10],3.54
CCGCCTAGGTCAGGGCCAGTATAGGAGGAACGTT,PBM binding z-score,[1],1.6
same,PBM binding z-score,[2],1.11
same,PBM binding z-score,[3],-0.253
same,PBM binding z-score,[4],1.1
same,PBM binding z-score,[5],-0.93
same,PBM binding z-score,[6],2.15
same,PBM binding z-score,[7],0.674
same,PBM binding z-score,[8],0.881
same,PBM binding z-score,[9],-0.497
same,PBM binding z-score,[10],-0.0982
TCAGACAGGTGAAGGTAACTCAGGTACGCAGTCG,PBM binding z-score,[1],0.942
same,PBM binding z-score,[2],1.82
same,PBM binding z-score,[3],-0.0918
same,PBM binding z-score,[4],1.2
same,PBM binding z-score,[5],-0.116
same,PBM binding z-score,[6],1.34
same,PBM binding z-score,[7],0.719
same,PBM binding z-score,[8],2.37
same,PBM binding z-score,[9],3.89
same,PBM binding z-score,[10],2.98
CCGACTGGCGCATAAGGTTACCATAAGCCAGCCC,PBM binding z-score,[1],0.387
same,PBM binding z-score,[2],1.91
same,PBM binding z-score,[3],-0.184
same,PBM binding z-score,[4],0.848
same,PBM binding z-score,[5],-0.921
same,PBM binding z-score,[6],0.659
same,PBM binding z-score,[7],0.557
same,PBM binding z-score,[8],0.0532
same,PBM binding z-score,[9],-0.553
same,PBM binding z-score,[10],-0.235
CATACAGGGTCAGCTAGGCCAGAGTGGGGACGGC,PBM binding z-score,[1],4.45
same,PBM binding z-score,[2],2.94
same,PBM binding z-score,[3],0.0582
same,PBM binding z-score,[4],2.72
same,PBM binding z-score,[5],0.724
same,PBM binding z-score,[6],4.31
same,PBM binding z-score,[7],2.96
same,PBM binding z-score,[8],3.01
same,PBM binding z-score,[9],0.597
same,PBM binding z-score,[10],1.9
AGAACGAGAGCAATGAGTTGATAGCACGGGTGGC,PBM binding z-score,[1],-0.715
same,PBM binding z-score,[2],-0.7
same,PBM binding z-score,[3],-0.726
same,PBM binding z-score,[4],-0.759
same,PBM binding z-score,[5],-0.725
same,PBM binding z-score,[6],-0.447
same,PBM binding z-score,[7],0.796
same,PBM binding z-score,[8],-0.0173
same,PBM binding z-score,[9],-0.196
same,PBM binding z-score,[10],0.0595
CCAGCCAGGTGAGAAGGTAACTCAGCCTCGATTA,PBM binding z-score,[1],-0.27
same,PBM binding z-score,[2],-0.406
same,PBM binding z-score,[3],-0.377
same,PBM binding z-score,[4],-0.292
same,PBM binding z-score,[5],-0.967
same,PBM binding z-score,[6],0.458
same,PBM binding z-score,[7],0.262
same,PBM binding z-score,[8],1.03
same,PBM binding z-score,[9],-0.318
same,PBM binding z-score,[10],0.318
ATCGAAAGGTCGATGAGGTGAGTATACACCGTTT,PBM binding z-score,[1],3.46
same,PBM binding z-score,[2],2.76
same,PBM binding z-score,[3],-0.117
same,PBM binding z-score,[4],2.16
same,PBM binding z-score,[5],0.539
same,PBM binding z-score,[6],3.5
same,PBM binding z-score,[7],1.83
same,PBM binding z-score,[8],2.19
same,PBM binding z-score,[9],1.1
same,PBM binding z-score,[10],1.4
GCTATTAGTTGAAAGGGCAACCTAATGATTCTCG,PBM binding z-score,[1],0.451
same,PBM binding z-score,[2],0.673
same,PBM binding z-score,[3],0.238
same,PBM binding z-score,[4],1.08
same,PBM binding z-score,[5],-0.393
same,PBM binding z-score,[6],2.38
same,PBM binding z-score,[7],2.46
same,PBM binding z-score,[8],4.31
same,PBM binding z-score,[9],2.24
same,PBM binding z-score,[10],4.3
ATCGAAAGGTCGACGAGGTGAATATACACCGTTT,PBM binding z-score,[1],5.37
same,PBM binding z-score,[2],3.82
same,PBM binding z-score,[3],0.162
same,PBM binding z-score,[4],3.31
same,PBM binding z-score,[5],0.511
same,PBM binding z-score,[6],4.54
same,PBM binding z-score,[7],3.21
same,PBM binding z-score,[8],3.62
same,PBM binding z-score,[9],1.4
same,PBM binding z-score,[10],2.47
AGAACGAGGGCACGCTGAGGTGATAGCAGAGTAG,PBM binding z-score,[1],1.52
same,PBM binding z-score,[2],0.73
same,PBM binding z-score,[3],-0.584
same,PBM binding z-score,[4],0.0618
same,PBM binding z-score,[5],-1
same,PBM binding z-score,[6],2.18
same,PBM binding z-score,[7],2.3
same,PBM binding z-score,[8],2.19
same,PBM binding z-score,[9],0.193
same,PBM binding z-score,[10],1.29
